About 79,000 compounds went through this panel and 15% of them were active in at least one assay; those are over-represented in the sample as a whole. The source made the active and inactive calls. Cut-off read from the data, not from the text of the source: active = growth inhibition above about 70%; inactive = the rest.
assay: NCI Yeast Anticancer Drug Screen. Data for the bub3 strain (AID 167); conditions: S. cerevisiae bub3 mutant strain, at 50.0 µM, hits give high values
Protocol: Growth inhibition of yeast strains with defined genetic alterations is measured as a screen for potential anti-cancer activity. Selected strains with alterations in DNA damage repair or cell cycle control were exposed to compounds and growth inhibition was measured relative to vehicle treated controls. The strain used in this assay is bub3

SMILES	growth inhibition
CN(C)c1ccc(S(=O)(=O)O)cc1	2.55% (inactive)
CN1C(=O)CN2CCc3ccccc3C2c2cc(Cl)ccc21 (stereo not given)	48% (inactive)
O=C1C=CC(=O)N1c1ccc(I)cc1Cl	32.3% (inactive)
COc1ccc(C(C)C=O)cc1 (stereo not given)	-27.9% (inactive)
COC(=O)/C=C\C(=O)OC	-10.3% (inactive)
COc1ccc(Oc2c(I)cc(CC(NC(C)=O)C(=O)O)cc2I)cc1 (stereo not given)	37.4% (inactive)
CCOC(=O)c1[nH]c(C)c(C(=O)O)c1C	-23.8% (inactive)
c1cc2cccc3c4cccc5cccc(c(c1)c23)c54	-4.15% (inactive)
N#Cc1ccc(NC(=O)Nc2cccc(C#N)c2)cc1	-0.3% (inactive)
COc1cc(CN)ccc1O	11.8% (inactive)
COC(=O)c1cccnc1	-23.8% (inactive)
O=c1cc(-c2ccccc2)[nH]c2c1CCCC2	0.95% (inactive)
O=C(O)c1ccc(S(=O)(=O)O)cc1	18.5% (inactive)
COc1ccc(C(=O)C(Br)C(Br)C(=O)O)cc1 (stereo not given)	5.45% (inactive)
CC(C)OC(C(=O)O)c1ccccc1 (stereo not given)	1.05% (inactive)
Cc1ccc(/C=C2\SC(=S)N(c3ccc(F)cc3)C2=O)o1	15.8% (inactive)
Cc1cc(N)c(S(=O)(=O)O)c(N)c1	11.8% (inactive)
CC(=O)Cc1cc(-c2cc(CC(C)=O)[nH]n2)n[nH]1	-5.45% (inactive)
CCCCC(=O)c1ccc(OC)cc1	-8.3% (inactive)
COc1cccc(COC(=O)Nc2ccccc2)c1OC	42.5% (inactive)

SMILES	growth inhibition
O=C1N(C[P+](c2ccccc2)(c2ccccc2)c2ccccc2)CCCN1C[P+](c1ccccc1)(c1ccccc1)c1ccccc1	15.1% (inactive)
CCCCC(CC)COC(C)=O (stereo not given)	12% (inactive)
O/N=C/c1ccc(O)cc1O	17.9% (inactive)
O=C(O)c1cccc([N+](=O)[O-])c1O	-0.8% (inactive)
CCOC(=O)c1ccc(Nc2sc(C(=O)c3cccc([N+](=O)[O-])c3)c(N)c2C#N)cc1	2.8% (inactive)
CC1(C)OC(=O)C(c2ccsc2)C(=O)O1	-7.05% (inactive)
COC(=O)Nc1cccc(Cl)c1OC	3.55% (inactive)
CCOc1ccc(/C=C/C(=O)c2ccccc2)cc1	22.4% (inactive)
COc1cc2c3c(n(C)c(=O)c2cc1OC)-c1cc2c(cc1C3=O)OCO2	-3.6% (inactive)
NC(=O)c1ccc(N=C(N)N=C(N)N)cc1	-11.8% (inactive)
CC1(C)/C(=C\CO)C2CCC1C2 (stereo not given)	-2.65% (inactive)
CC(=O)OC1CC2C(C)(C)OC3CC(=O)OCC32C2CCC3(C)C(=CCC3c3ccoc3)C12C (stereo not given)	-10.3% (inactive)
C/C(=N\NC(=O)c1ccccc1N)c1ccccc1O	26.1% (inactive)
O=C(c1ccc(O)cc1)c1ccc(O)cc1	-9.15% (inactive)
O=[N+]([O-])c1ccc(N=Nc2ccc(O)c3ccccc23)cc1	-25.2% (inactive)
S=c1nn[nH]c2ccccc12	7.8% (inactive)
CC1(C)S(=O)(=O)OCCOS1(=O)=O	7.35% (inactive)
CCS(=O)(=O)CCCl	0.95% (inactive)
NCCC(=O)c1ccc(Cl)cc1	-9.6% (inactive)
S=c1sc2ccccc2n1CN1CCCCC1	25.3% (inactive)

Source: PubChem BioAssay (NCI)
